# Inconclusive results are not listed. Active and inactive are the calls of the source. Unless noted, the call rests on the fitted dose curve; in most records, active means well fitted curve in the direction sought with a large enough effect; inconclusive means small, poorly fitted or top-dose-only effect, or another doubt; inactive means no such curve, though single readings can be large; an effect the other way counts as inactive or inconclusive.
# How the values were obtained:
# [1] = biological target: Glucocorticoid receptor (Homo sapiens) (UniProt P04150); assay: qHTS assay for small molecule agonists of glucocorticoid receptor signaling (AID 588532; active means well fitted curve in the direction sought with a large enough effect in the signal ratio, with a control signal flat; the % refers to the signal ratio;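 further: 100% = dexamethasone at 0.1 µM and 0% = DMSO only wells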); settings: HeLa MMTV-bla, beta-lactamase ratio, agonist, 18 h; stronger effect = higher value; percent of dexamethasone control, DMSO zero
# Sequence of Glucocorticoid receptor (Homo sapiens) (P04150 whole entry, looked up): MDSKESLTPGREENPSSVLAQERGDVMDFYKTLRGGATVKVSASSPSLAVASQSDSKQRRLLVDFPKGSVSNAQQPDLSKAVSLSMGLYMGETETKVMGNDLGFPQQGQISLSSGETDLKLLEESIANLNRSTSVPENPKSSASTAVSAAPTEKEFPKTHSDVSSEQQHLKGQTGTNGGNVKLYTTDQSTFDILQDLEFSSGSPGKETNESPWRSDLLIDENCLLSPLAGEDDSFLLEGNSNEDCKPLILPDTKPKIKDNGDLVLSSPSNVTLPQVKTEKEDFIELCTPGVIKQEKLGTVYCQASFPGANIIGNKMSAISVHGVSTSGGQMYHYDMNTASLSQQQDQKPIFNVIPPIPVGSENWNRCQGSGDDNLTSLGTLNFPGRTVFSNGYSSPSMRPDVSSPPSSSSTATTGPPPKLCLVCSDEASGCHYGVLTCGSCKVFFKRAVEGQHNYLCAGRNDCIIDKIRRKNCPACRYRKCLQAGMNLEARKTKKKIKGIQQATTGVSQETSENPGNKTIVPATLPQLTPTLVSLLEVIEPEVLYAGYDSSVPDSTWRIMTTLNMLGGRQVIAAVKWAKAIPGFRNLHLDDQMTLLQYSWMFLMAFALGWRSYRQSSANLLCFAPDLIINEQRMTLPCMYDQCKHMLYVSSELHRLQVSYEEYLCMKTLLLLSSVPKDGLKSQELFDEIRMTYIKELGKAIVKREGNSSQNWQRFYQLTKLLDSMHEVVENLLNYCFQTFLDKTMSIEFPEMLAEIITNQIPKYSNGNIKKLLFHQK
# Procedure, shortened: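 Using MMTV-bla HeLa cells in medium with 1% stripped FBS and 25 mM HEPES, compounds were titrated and incubated overnight-length (18 h). Beta-lactamase cleavage of CCF4 was quantified by dual-emission fluorescence.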
# [2] = biological target: Glucocorticoid receptor (Homo sapiens) (UniProt P04150); assay: qHTS assay for small molecule antagonists of glucocorticoid receptor signaling (AID 588533; active means well fitted inhibition curve with a large enough effect in the signal ratio, with a control signal flat, not every such curve was filed as active; the % refers to the signal ratio;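 further: cells stimulated with 2 nM dexamethasone as agonist; on the % scale 0 is the no-effect control and ±100 the full control effect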); settings: HeLa MMTV-bla, GRE beta-lactamase ratio, antagonist mode, 18 h; series mostly up to 76.8 µM
# Procedure, shortened: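 Antagonist-mode qHTS: compound titrations added to GRE-bla HeLa cells, then dexamethasone 2 nM final; 18 h, 37 C. CCF4 FRET fluorescence normalized to dexamethasone and DMSO; IC50 from Hill fit.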
# [3] = qHTS assay for small molecule antagonists of peroxisome proliferator-activated receptor delta signaling (AID 588535); settings: HEK293T PPARd-UAS-bla, beta-lactamase FRET ratio, 18 h; 460 nm channel;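 further: cells co-treated with a PPAR-delta agonist as stimulator during compound exposure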
# Procedure, shortened: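 Titrations were run on PPAR-delta-UAS-bla HEK293T cells in charcoal/dextran-stripped serum, incubated 18 h at 37 C. CCF4 fluorescence (460/530 nm) after 2 h RT; Hill equation yields IC50 and maximal response.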
# [4] = biological target: Vitamin D3 receptor (Homo sapiens) (UniProt P11473); assay: qHTS assay for small molecule agonists of vitamin D receptor signaling (AID 588543; calls by dose curve;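 further: 0% = DMSO basal and 100% = reference agonist control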); settings: HEK293T VDR-UAS-bla, beta-lactamase ratio, 16 h; series mostly up to 76.8 µM
# Sequence of Vitamin D3 receptor (Homo sapiens) (P11473 whole entry, looked up): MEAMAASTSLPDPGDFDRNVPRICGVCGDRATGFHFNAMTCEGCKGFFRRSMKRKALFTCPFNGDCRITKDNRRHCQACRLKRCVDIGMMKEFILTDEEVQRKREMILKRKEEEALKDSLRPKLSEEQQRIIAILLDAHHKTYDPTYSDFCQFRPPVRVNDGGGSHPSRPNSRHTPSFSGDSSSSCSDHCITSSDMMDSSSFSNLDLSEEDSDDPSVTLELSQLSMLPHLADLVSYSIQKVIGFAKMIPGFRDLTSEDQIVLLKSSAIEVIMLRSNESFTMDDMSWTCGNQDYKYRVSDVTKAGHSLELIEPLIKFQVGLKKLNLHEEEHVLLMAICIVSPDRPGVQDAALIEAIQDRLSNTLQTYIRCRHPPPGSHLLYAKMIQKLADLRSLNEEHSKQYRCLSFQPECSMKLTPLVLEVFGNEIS
# Procedure, shortened: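 Measured: β-lactamase reporter activity (CCF4, 405 nm excitation, 460/530 nm emission) in HEK293T VDR-UAS-bla cells after 16 h compound exposure at 37 °C. Normalization against 50 nM 1α,25-dihydroxyvitamin D3 and DMSO; Hill-fit EC50.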
# [5] = qHTS assay for small molecule agonists of retinoid X receptor alpha signaling (AID 588544; calls by dose curve;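 on activation: 0% = DMSO basal wells and 100% = reference agonist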); settings: HEK293T RXRa-UAS-bla, beta-lactamase reporter, 18 h; 530 nm emission
# [6] = biological target: Retinoic acid receptor RXR-alpha (Homo sapiens) (UniProt P19793); assay: as above; settings: HEK293T RXRa-UAS-bla, beta-lactamase reporter, 18 h; series mostly up to 76.7 µM
# Sequence of Retinoic acid receptor RXR-alpha (Homo sapiens) (P19793 whole entry, looked up): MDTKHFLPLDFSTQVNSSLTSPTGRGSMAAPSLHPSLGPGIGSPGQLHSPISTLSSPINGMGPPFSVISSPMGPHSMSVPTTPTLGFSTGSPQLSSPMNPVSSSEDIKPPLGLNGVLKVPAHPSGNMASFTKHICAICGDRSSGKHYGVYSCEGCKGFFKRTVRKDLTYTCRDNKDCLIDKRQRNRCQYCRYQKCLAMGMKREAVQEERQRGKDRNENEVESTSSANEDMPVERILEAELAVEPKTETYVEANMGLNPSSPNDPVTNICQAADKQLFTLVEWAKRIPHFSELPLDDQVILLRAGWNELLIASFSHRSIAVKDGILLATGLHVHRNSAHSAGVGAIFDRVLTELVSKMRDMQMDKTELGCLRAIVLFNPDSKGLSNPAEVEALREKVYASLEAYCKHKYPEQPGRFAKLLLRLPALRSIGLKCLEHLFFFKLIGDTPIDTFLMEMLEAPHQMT
# [7] = biological target: Thyroid hormone receptor beta (Homo sapiens) (UniProt P10828); assay: qHTS assay for small molecule agonists of thyroid hormone receptor beta signaling (AID 588545; calls by dose curve); settings: TR-UAS-bla GripTite HEK 293, beta-lactamase ratio, agonist mode, 18 h; series mostly up to 76.7 µM
# Sequence of Thyroid hormone receptor beta (Homo sapiens) (P10828 whole entry, looked up): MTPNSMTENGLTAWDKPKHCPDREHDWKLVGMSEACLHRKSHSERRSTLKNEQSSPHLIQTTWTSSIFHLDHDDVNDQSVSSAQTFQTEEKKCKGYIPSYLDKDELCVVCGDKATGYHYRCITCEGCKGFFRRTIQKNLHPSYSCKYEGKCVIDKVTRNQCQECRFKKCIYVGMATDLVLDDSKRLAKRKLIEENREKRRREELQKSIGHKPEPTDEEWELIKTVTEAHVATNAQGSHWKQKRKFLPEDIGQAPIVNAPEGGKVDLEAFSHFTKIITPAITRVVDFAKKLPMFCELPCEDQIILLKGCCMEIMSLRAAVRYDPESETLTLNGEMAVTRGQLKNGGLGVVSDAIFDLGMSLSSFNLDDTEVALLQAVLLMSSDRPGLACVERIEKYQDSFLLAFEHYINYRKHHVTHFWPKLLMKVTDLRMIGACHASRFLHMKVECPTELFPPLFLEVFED
# Procedure, shortened: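 In this cell-based screen, titrated compounds act on HEK 293 cells held in medium with 2% charcoal/dextran FBS, NEAA and pyruvate for 18 hrs at 37 C. Responses are expressed relative to T3 (10 nM) as 100% and basal DMSO as 0%.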
# [8] = qHTS assay for small molecule antagonists of retinoid X receptor alpha signaling (AID 588546; active means well fitted inhibition curve with a large enough effect in the signal ratio, with a control signal flat, not every such curve was filed as active; the % refers to the signal ratio;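 further: cells stimulated with 9-cis-retinoic acid as agonist; on the % scale 0 is the no-effect control and ±100 the full control effect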); settings: HEK293T RXRa-UAS-bla, beta-lactamase ratio, antagonist mode; measured here: W530 green channel, cytotoxicity proxy
# Procedure, shortened: (§1)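 Beta-lactamase reporter inhibition, read as CCF4 fluorescence ratio (ex 405, em 460/530 nm) after 2 h at RT. HEK293T UAS-bla cells, 2500/well, were stimulated with 9-cis-RA at 500 or 100 nM final alongside test compound for 18 h at 37 C.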
# [9] = biological target: Retinoic acid receptor RXR-alpha (Homo sapiens) (UniProt P19793); assay: as above; settings: HEK293T RXRa-UAS-bla, beta-lactamase ratio, antagonist mode
# Procedure, shortened: as §1
# [10] = biological target: Thyroid hormone receptor beta (Homo sapiens) (UniProt P10828); assay: qHTS assay for small molecule antagonists of thyroid hormone receptor beta signaling (AID 588547; active means well fitted inhibition curve with a large enough effect in the signal ratio, with a control signal flat, not every such curve was filed as active; the % refers to the signal ratio;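 further: cells stimulated with 0.4 nM T3 agonist during compound exposure; on the % scale 0 is the no-effect control and ±100 the full control effect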); settings: TR-UAS-bla HEK293, beta-lactamase ratio, antagonist mode, 18 h
# Procedure, shortened: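 Inhibition of T3-driven (0.4nM final) beta-lactamase reporter activity was measured over 0.59 nM to 92 uM compound after 18 h at 37 C. The cells were GripTite HEK293 TR-UAS-bla in charcoal/dextran-stripped serum, with CCF4 ratio read-out and IC50 from Hill fits.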
# [11] = qHTS assay for environmental chemicals that activate the Aryl hydrocarbon Receptor (AhR) signaling pathway (AID 651777); settings: 1A2-DRE human hepatoma cells, luciferase, 24 h; activation: stronger effect = higher value; further: % of control where 0% means no effect; nearly all actives have a fitted effect of over 15% in size
# Procedure, shortened: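 Reporter gene assay: hepatoma cells with DRE/CYP1A2-luciferase, 24 hr compound incubation at 37 C, 5% CO2, luminescence after One-Glo (30 min, RT).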
# [12] = biological target: Peroxisome proliferator-activated receptor alpha (Homo sapiens) (UniProt Q07869); assay: qHTS assay for small molecule agonists of the peroxisome proliferator-activated receptor alpha (PPARalpha) signaling pathway (AID 651778); settings: PathHunter PPARalpha complementation, chemiluminescence, 6 h; max response: stronger effect = higher value; further: % of control where 0% means no effect
# Sequence of Peroxisome proliferator-activated receptor alpha (Homo sapiens) (Q07869 whole entry, looked up): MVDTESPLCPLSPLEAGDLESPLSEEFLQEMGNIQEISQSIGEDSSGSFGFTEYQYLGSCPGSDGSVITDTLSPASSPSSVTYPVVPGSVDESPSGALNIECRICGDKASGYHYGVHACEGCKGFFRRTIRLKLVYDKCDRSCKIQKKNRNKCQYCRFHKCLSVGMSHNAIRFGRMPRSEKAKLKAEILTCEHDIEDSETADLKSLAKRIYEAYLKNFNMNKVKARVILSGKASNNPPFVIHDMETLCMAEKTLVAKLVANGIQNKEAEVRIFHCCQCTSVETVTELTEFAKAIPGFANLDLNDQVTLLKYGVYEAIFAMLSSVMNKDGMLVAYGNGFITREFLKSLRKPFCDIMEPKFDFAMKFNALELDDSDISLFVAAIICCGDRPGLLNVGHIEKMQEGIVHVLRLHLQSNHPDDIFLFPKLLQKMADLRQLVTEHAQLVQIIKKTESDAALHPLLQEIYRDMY
# Procedure, shortened: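 Chemiluminescence from complemented enzyme reported PPARalpha activation in cells after 6 hr of compound treatment at 37 C. The detection reagent was incubated for 60 min at room temperature, and compounds were scored as agonists.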
# [13] = qHTS assay for small molecule agonists of the antioxidant response element (ARE) signaling pathway measured by Nrf2-dependant transcriptional activity (AID 720636; active means well fitted curve in the direction sought with a large enough effect in the repeat runs; an effect the other way counts as inactive or inconclusive;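 further: HepG2 cells with an ARE-driven luciferase reporter; % of control where 0% means no effect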); settings: ARE-luc HepG2, Nrf2 luciferase reporter, 16 h; series mostly up to 92.4 µM
# Procedure, shortened: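 Nrf2-dependent transcription is measured in ARE-luc HepG2 cells: compound is applied for 16 hr at 37 C after a 6 hr attachment period, and luciferase activity is quantified by luminescence using ONE-Glo.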
# [14] = qHTS assay for small molecule agonists of the antioxidant response element (ARE) signaling pathway measured by Nrf2-dependant transcriptional activity - cell viability counter screen (AID 720653; active means well fitted curve in the direction sought with a large enough effect in the repeat runs; an effect the other way counts as inactive or inconclusive; further: on the % scale 0 is the no-effect control and ±100 the full control effect); settings: ARE-bla HepG2 viability, CellTiter-Glo ATP luminescence, 16 h; max response: stronger effect = lower value
# Procedure, shortened: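 Cytotoxicity counter screen: intracellular ATP quantified by CellTiter-Glo luminescence in the same ARE-bla HepG2 plates, after 16 h compound exposure and a 2 h beta-lactamase substrate step.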
# [15] = qHTS assay for cell viability of HEK293 cells (AID 743288); settings: ATP luminescence (CellTiter-Glo), 18 h; max response: stronger effect = lower value; further: on the % scale 0 is the no-effect control and ±100 the full control effect; nearly all actives have a fitted effect of over 50% in size
# Procedure, shortened: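 HEK293, 18 h, 37 C, ATP luminescence. Cells at 2,000/well were allowed at least 5 h to settle before dosing; CellTiter-Glo developed 30 min at RT.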
# [16] = qHTS assay for cell viability of the p53RE-bla HCT-116 cell line (AID 743292); settings: p53RE-bla HCT-116 viability, ATP luminescence, 16 h; series mostly up to 95 µM; further: on the % scale 0 is the no-effect control and ±100 the full control effect; nearly all actives have a fitted effect of over 55% in size
# Procedure, shortened: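 ATP-based luminescence, 16 h compound exposure at 37 C, p53RE-bla HCT-116 cells at 4,000/well.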
# [17] = biological target: Nuclear receptor subfamily 1 group I member 2 (Rattus norvegicus) (UniProt Q9R1A7); assay: qHTS assay for small molecule activators of the rat pregnane X receptor (rPXR) signaling pathway (AID 651751; call rule not given here; further: 0% is about no effect); settings: rPXR reporter cells, luciferase (One-Glo), 24 h
# Sequence of Nuclear receptor subfamily 1 group I member 2 (Rattus norvegicus) (Q9R1A7 whole entry, looked up): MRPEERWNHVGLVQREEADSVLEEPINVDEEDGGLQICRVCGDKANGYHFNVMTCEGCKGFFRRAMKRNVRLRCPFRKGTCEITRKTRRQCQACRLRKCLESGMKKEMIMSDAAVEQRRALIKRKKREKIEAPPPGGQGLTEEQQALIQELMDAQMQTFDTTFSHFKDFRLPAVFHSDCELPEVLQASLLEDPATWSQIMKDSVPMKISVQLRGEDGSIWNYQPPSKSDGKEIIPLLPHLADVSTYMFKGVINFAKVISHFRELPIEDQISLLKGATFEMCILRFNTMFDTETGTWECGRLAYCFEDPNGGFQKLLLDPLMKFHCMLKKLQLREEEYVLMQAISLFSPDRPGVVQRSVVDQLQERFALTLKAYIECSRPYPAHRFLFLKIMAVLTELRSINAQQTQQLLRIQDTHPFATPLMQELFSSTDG
# [18] = qHTS assay for small molecule activators of the human pregnane X receptor (PXR) signaling pathway (AID 720659; call rule not given here; further: 0% is about no effect); settings: DPX-2 HepG2 CYP3A4-luciferase, 24 h; series mostly up to 92.3 µM
# [19] = biological target: Estrogen receptor (Homo sapiens) (UniProt P03372); assay: qHTS assay for small molecule agonists of estrogen receptor alpha signaling (AID 588514; calls by dose curve;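 further: 0% = vehicle only and 100% = reference agonist; nearly all actives have a fitted effect of over 70% in size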); settings: ER-alpha-UAS-bla HEK293, beta-lactamase ratio, 18 h; series mostly up to 76.8 µM
# Sequence of Estrogen receptor (Homo sapiens) (P03372 whole entry, looked up): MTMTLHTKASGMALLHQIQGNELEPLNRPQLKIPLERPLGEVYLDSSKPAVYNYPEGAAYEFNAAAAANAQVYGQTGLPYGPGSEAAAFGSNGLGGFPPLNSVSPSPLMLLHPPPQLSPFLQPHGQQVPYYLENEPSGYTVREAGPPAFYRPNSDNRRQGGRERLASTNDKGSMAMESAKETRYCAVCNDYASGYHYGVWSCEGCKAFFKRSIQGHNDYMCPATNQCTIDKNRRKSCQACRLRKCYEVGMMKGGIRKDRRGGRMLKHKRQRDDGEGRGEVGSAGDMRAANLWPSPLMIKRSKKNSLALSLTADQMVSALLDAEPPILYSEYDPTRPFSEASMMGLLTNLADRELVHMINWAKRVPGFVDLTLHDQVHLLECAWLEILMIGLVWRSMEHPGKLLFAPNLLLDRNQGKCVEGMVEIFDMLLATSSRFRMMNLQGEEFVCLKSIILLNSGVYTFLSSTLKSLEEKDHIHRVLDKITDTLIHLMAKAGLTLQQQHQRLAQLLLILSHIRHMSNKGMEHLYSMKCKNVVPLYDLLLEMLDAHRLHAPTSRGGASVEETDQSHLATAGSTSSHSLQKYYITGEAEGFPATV
# Procedure, shortened: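 Efficacy is expressed against 20 nM 17-beta-estradiol (100%) and DMSO basal (0%); EC50 from Hill equation. Assay: beta-lactamase reporter in ER-alpha-UAS-bla HEK 293 cells, 18 h compound incubation, CCF4 detection.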
# [20] = biological target: Peroxisome proliferator-activated receptor gamma (Homo sapiens) (UniProt P37231); assay: qHTS assay for small molecule agonists of peroxisome proliferator-activated receptor gamma signaling (AID 588536; active means well fitted curve in the direction sought with a large enough effect in the signal ratio, with a control signal flat, not every such curve was filed as active; the % refers to the signal ratio;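 further: 0% = DMSO basal wells and 100% = rosiglitazone at 2 µM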); settings: HEK293 PPARg-UAS-bla, beta-lactamase ratio, 16 h, percent of rosiglitazone response, DMSO as zero; series mostly up to 76.7 µM
# Sequence of Peroxisome proliferator-activated receptor gamma (Homo sapiens) (P37231 whole entry, looked up): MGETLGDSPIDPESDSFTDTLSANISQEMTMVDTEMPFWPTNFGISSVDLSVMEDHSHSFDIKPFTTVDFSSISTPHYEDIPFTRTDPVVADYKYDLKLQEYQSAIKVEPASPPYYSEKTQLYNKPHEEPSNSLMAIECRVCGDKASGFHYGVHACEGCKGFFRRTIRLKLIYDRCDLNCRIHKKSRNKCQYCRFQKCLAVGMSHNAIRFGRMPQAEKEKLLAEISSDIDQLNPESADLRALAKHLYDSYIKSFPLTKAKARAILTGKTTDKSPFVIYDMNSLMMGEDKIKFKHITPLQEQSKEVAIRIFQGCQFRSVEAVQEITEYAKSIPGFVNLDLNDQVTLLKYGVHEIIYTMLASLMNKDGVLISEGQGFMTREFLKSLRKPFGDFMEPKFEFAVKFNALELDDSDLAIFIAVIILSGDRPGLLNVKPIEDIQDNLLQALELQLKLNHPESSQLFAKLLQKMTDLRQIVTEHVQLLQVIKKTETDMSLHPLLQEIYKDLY
# Procedure, shortened: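 This is an agonist-mode beta-lactamase reporter assay in HEK293 PPAR-gamma-UAS-bla cells with 1% charcoal/dextran FBS. Compound titrations ran 16 h at 37 C before CCF4 detection. EC50 and efficacy are Hill fits scaled to 2 uM rosiglitazone (100%) and DMSO basal.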
SMILES,activation [1],Potency [2],max response [3] [%],outcome [4],max response [5] [%],Potency [6],Potency [7],max response [8] [%],max response [9],activity change % (negative = inhibition) [10],activation [11],max response [12],Potency [13],max response [14],max response [15],Potency [16],max response [17],outcome [18],Potency [19],outcome [20]
BrC1CCC(Br)C(Br)CCC(Br)C(Br)CCC1Br (stereo not drawn),-5.02% (inactive),inactive,11.4,inactive,0.976,inactive,inactive,-2.96,-24.4% (inactive),9.02% (inactive),1.8% (inactive),-0.0514% (inactive),inactive,0.219% (inactive),-7.59% (inactive),inactive,0.315% (inactive),inactive,,
Cc1c(Cl)cccc1Cl,-6.09% (inactive),inactive,,inactive,-9.08,inactive,,-1.12,-5.5% (inactive),-11.7% (inactive),-0.186% (inactive),-1.42% (inactive),inactive,-14.1% (inactive),-7.06% (inactive),inactive,-2.7% (inactive),inactive,inactive,
Cc1nn(C)c(Oc2ccccc2)c1/C=N/OCc1ccc(C(=O)OC(C)(C)C)cc1,-3.9% (inactive),inactive,,,-10.3,inactive,inactive,,,-18.8% (inactive),,2.08% (inactive),inactive,,,inactive,,inactive,inactive,
O=C=NCCCCCCN=C=O,,,15.2,inactive,-10.7,inactive,inactive,-6.96,-6.2% (inactive),,-0.825% (inactive),-1.66% (inactive),,-0.323% (inactive),-9.94% (inactive),inactive,-0.542% (inactive),inactive,inactive,
CC1(C)C(=O)N(Br)C(=O)N1Br,5.17% (inactive),inactive,-25.7,inactive,-13.9,inactive,inactive,-0.87,-10.9% (inactive),6.14% (inactive),1.3% (inactive),-2.02% (inactive),inactive,-10.4% (inactive),-3.78% (inactive),inactive,-0.134% (inactive),inactive,,inactive
CCCCCCCCCCCCCCCCCC#N,,inactive,1.68,,-14.7,inactive,inactive,-8.8,-4.3% (inactive),11.1% (inactive),2.76% (inactive),,inactive,11.9% (inactive),-12.8% (inactive),inactive,2.15% (inactive),inactive,inactive,inactive
CO[Si](OC)(OC)c1ccccc1,-5.49% (inactive),inactive,44.5,inactive,-13.7,inactive,inactive,-3.5,-6.99% (inactive),,1.89% (inactive),-1.36% (inactive),inactive,-0.0462% (inactive),-0.551% (inactive),inactive,-6.78% (inactive),inactive,inactive,inactive
CCC(C)OC(=O)N1CCCCC1CCO (stereo not drawn),,,49.3,inactive,-14.7,inactive,inactive,-13,3.95% (inactive),-6.45% (inactive),1.16% (inactive),-1.06% (inactive),inactive,-23.7% (inactive),-6.27% (inactive),inactive,-1.56% (inactive),inactive,,inactive
